Results reported in PubChem BioAssay (EPA / NIEHS).
Values joined by “and” are separate entries in the source; they are usually repeats but may differ in a detail not shown here. Identical values can stand only once. Records with an inconclusive call do not appear. The source holds several records for some structures; these can differ, active in one and inactive in another. Active and inactive are the calls of the source. The calls were made as follows, unless noted: active = hit-call score of the fitted dose curve at least 0.9, where 1 is the maximum; inconclusive = response in the unintended direction; inactive = score below 0.9.

Tested on: not listed separately
Test: ATG_VDRE_CIS: Attagene CIS-FACTORIAL HepG2 Assay for human Vitamin D Receptor Element (VDRE) (AID 2282968; active = hit-call score of the fitted dose curve at least 0.9, where 1 is the maximum; inactive = score below 0.9)
Conditions: HepG2 VDRE cis-reporter transcription, actives raise or lower the signal
In short: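 Readout is VDRE-driven reporter mRNA reflecting endogenous factor activity in human HepG2 cells, sampled 24 h post-dose. Quantification used labelled RT-PCR products separated by capillary electrophoresis; bidirectional analysis relative to DMSO.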

Row | SMILES | AC50 | outcome
1 | CCCCCCCCCc1ccc(O)cc1 | 151 µM (active) | inactive
2 | CC(C)C(=O)OCC(C)(C)C(OC(=O)C(C)C)C(C)C (configuration not stated) | – | inactive
3 | CC(C)(O)C(=O)Nc1ccc([N+](=O)[O-])c(C(F)(F)F)c1 | 31.2 µM (active) | inactive
4 | CCOP(=S)(OCC)SCSC(C)(C)C | – | inactive
5 | O=C(O)C(F)(F)C(F)(F)C(F)(F)C(F)(F)C(F)(F)C(F)(F)C(F)(F)C(F)(F)F | 205 µM (active) and 40 µM (active) | inactive
6 | CC(c1ccc(O)cc1)(c1ccc(O)cc1)c1ccc(O)cc1 | 6.08 µM (active) | –
7 | COc1ccc(O)c(C(C)(C)C)c1 | 58.7 µM (active) | –
8 | Oc1ccc(C(c2ccc(O)cc2)(C(F)(F)F)C(F)(F)F)cc1 | 13.1 µM (active) [middle of 4 runs] | –
9 | CCNc1nc(NC(C)C)nc(SC)n1 | 50 µM (active) | –
10 | O=S(=O)(O)C(F)(F)C(F)(F)C(F)(F)C(F)(F)C(F)(F)C(F)(F)F | – | inactive
11 | ClC1=C(Cl)[C@]2(Cl)[C@@H]3[C@H]4C[C@H]([C@@H]5O[C@H]45)[C@@H]3[C@@]1(Cl)C2(Cl)Cl | 2.18 µM (active) | –
12 | CCCCCCCCOC(=O)c1ccccc1C(=O)OCCCCCCCC | – | inactive
13 | Nc1ccc(-c2ccc(N)cc2)cc1 | – | inactive

Target: Nuclear receptor subfamily 1 group I member 3 (Homo sapiens) (UniProt Q14994)
Test: ATG_CAR_TRANS: Attagene TRANS-FACTORIAL HepG2 Assay for human Constitutive Androstane Receptor (CAR) (AID 2282969);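 also: activators raise reporter mRNA above DMSO so AC50 marks induction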
Conditions: HepG2 Attagene TRANS-FACTORIAL CAR reporter
In short: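 Signal is reporter mRNA induction relative to DMSO, measured 24 h after dosing by RT-PCR with fluorescent primer extension and capillary electrophoresis. Human HepG2 liver cells carried transiently transfected chimeric NR-Gal4/GAL4-UAS reporter constructs.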

Nuclear receptor subfamily 1 group I member 3 (Homo sapiens), sequence (Q14994 whole entry, looked up): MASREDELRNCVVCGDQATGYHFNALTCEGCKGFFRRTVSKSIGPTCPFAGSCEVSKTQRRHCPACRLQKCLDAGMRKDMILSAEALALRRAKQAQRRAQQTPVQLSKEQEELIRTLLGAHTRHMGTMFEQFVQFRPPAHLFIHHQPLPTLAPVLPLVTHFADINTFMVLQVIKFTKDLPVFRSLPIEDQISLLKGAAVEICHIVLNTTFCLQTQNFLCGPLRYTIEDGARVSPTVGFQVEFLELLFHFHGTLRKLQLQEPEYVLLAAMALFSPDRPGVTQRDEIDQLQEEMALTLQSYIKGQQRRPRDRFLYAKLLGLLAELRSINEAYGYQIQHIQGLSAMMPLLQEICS

Row | SMILES | outcome
14 | C[C@]12CCC(=O)C=C1CC[C@@H]1[C@@H]2CC[C@@]2(C)[C@H]1CC[C@]2(C)O | inactive
15 | Cc1ccccc1CO[C@@H]1C[C@@]2(C(C)C)CC[C@]1(C)O2 | inactive
16 | CCC(C)c1cc([N+](=O)[O-])cc([N+](=O)[O-])c1O (configuration not stated) | inactive
17 | c1cc2ccc3cccc4ccc(c1)c2c34 | inactive
18 | Cc1ccccc1O | inactive
19 | CC(C)(c1ccccc1)c1ccc(O)cc1 | inactive
20 | ClC(Cl)=C(c1ccc(Cl)cc1)c1ccc(Cl)cc1 | inactive
21 | O=C(O)C(F)(F)C(F)(F)C(F)(F)C(F)(F)C(F)(F)C(F)(F)C(F)(F)C(F)(F)C(F)(F)F | inactive
22 | CO/C=C(/C(=O)OC)c1ccccc1COc1cccc(C(F)(F)F)n1 | inactive
23 | Oc1c(Cl)c(Cl)c(Cl)c(Cl)c1Cl | inactive
24 | Clc1ccc(C(c2ccccc2Cl)C(Cl)(Cl)Cl)cc1 (configuration not stated) | inactive
25 | Cc1ccccc1[N+](=O)[O-] | inactive
26 | CCOC(=O)C(O)(c1ccc(Cl)cc1)c1ccc(Cl)cc1 | inactive
27 | Sc1ccccc1 | inactive
28 | Clc1ccc(Cl)cc1 | inactive
29 | CN(C)CCO | inactive
30 | Cc1cc(-c2ccc(N)c(C)c2)ccc1N | inactive
31 | CCCCCCCCCc1ccc(O)cc1 | inactive
32 | CC(C)C(=O)OCC(C)(C)C(OC(=O)C(C)C)C(C)C (configuration not stated) | inactive
33 | CCOP(=S)(OCC)SCSC(C)(C)C | inactive
34 | COc1ccc(O)c(C(C)(C)C)c1 | inactive
35 | Oc1ccc(C(c2ccc(O)cc2)(C(F)(F)F)C(F)(F)F)cc1 | inactive
36 | CCNc1nc(NC(C)C)nc(SC)n1 | inactive
37 | O=S(=O)(O)C(F)(F)C(F)(F)C(F)(F)C(F)(F)C(F)(F)C(F)(F)F | inactive
38 | CCCCCCCCOC(=O)c1ccccc1C(=O)OCCCCCCCC | inactive
39 | Nc1ccc(-c2ccc(N)cc2)cc1 | inactive
